Out of some 320,000 compounds screened, about 1,300 (0.41%) were called active. Roughly 3% stayed inconclusive and do not appear here. The rule behind the calls is not given here. The list is a sample of the results. Measured potencies and affinities stand elsewhere.

As usually defined, the inhibition is the relative decrease from the control value, in per cent.

The test can be described thus: growth inhibition of non-replicating M. tuberculosis (AID 488890).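 Note: plate controls were DMSO cells for no effect and high antibiotic wells for full effect.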 The settings on record: Mycobacterium tuberculosis non-replicating, at 25 µM, stronger effect = higher value.
Turning to `O=c1c2ccccc2n(Cc2cccc(F)c2)c(=O)n1C1CCCC1`, the inhibition came out at 7.83%.
In the case of `CC(C)C[C@@H](CN(N=O)[C@@H](Cc1ccccc1)CN(C)N=O)N(CCc1ccccc1)N=O`, the inhibition came out at 1.78%.
In the case of `CCOc1ccc(N2C(=O)CC(NC3CCCCNC3=O)C2=O)cc1` (stereo not drawn), the inhibition turned out to be 61.4%.
To `Cc1ccccc1NC(=O)Nc1ccccn1` belongs 1.67%; to `COc1ccc(-c2cc(C(F)(F)F)nc(-n3ccnc3C)n2)cc1`, 31%.
The result for `O=C(COC(=O)CNS(=O)(=O)c1ccc(Br)cc1Cl)NC1CC1` reads -8.59%.
For `Cc1ccc(NC(=O)CCC(=O)c2cccs2)cc1F`, the inhibition is 14.5%.
For the compound `Cc1ccc(NC(=O)Cc2cccs2)cc1Cl`, the inhibition came to 13.4%.
`O=C(Nc1ccc(Cl)cc1)c1cccs1`: the inhibition turned out to be 76.6%.
As for `O=C(CCC(=O)c1cccs1)NCc1ccc(Cl)cc1`, the inhibition was found to be 3.45%.
In the case of `O=c1c2ccccc2ncn1CCCSc1ccc(Cl)cc1`, the inhibition was 72.5%.
As to `O=C(c1ccccc1CCc1ccccc1)N1CCCC1`, the inhibition amounted to 7.78%.
With `CCCCC(=O)Nc1ccc(Br)cn1`, the inhibition turned out to be 6.83%.
For `CCC(=O)Nc1ccc(Br)cn1`, the inhibition is 8.41%.
For `CCN(C(=O)COC(=O)c1cc([N+](=O)[O-])ccc1N1CCOCC1)C1CCS(=O)(=O)C1` (stereo not drawn), the inhibition is -18.3%.
Take `CC1CCc2c(nc3nc[nH]n3c2=O)C1` (stereo not drawn): the inhibition turned out to be 14.7%.
In the case of `Cc1nc2nc3c(c(=O)n2[nH]1)CCC3`, the inhibition is -0.78%.
On to `Cc1cccc(NC(=S)NCC(c2cccnc2)N2CCOCC2)c1C` (stereo not drawn), for which the inhibition was -1.94%.
The result for `CCOc1ccc(N2C(=O)CC(N(CCc3ccc(OC)c(OC)c3)C(=O)/C=C/C(=O)O)C2=O)cc1` (stereo not drawn) reads 16.4%; that for `COC(=O)c1ccc(N2NC(=O)/C(=C/c3ccc(OC)c(OC)c3)C2=O)cc1`, 14.3%; that for `COc1cc(/C=C2/SC(=O)NC2=O)ccc1OC(=O)c1ccco1`, -7.07%.
Take `CCOC(=O)COc1ccc(/C=C2/C(=O)NN(c3ccc(F)cc3)C2=O)cc1OC`: the inhibition was determined as 79.2%.
On to `COc1cc(/C=C2/C(=O)NN(c3ccc(Cl)cc3)C2=O)cc(OC)c1O`, for which the inhibition worked out at 21.1%.
Regarding `COc1cc(/C=C2/SC(=S)N(C)C2=O)ccc1OC(=O)c1ccco1`, the inhibition stood at 31.5%.
Regarding `COc1ccc(/C=C2/C(=O)N(c3ccccc3)N=C2C)cc1OC`, the inhibition came out at 1.07%.
Turning to `COc1cc(/C=C2/C(=O)NN(c3cccc(C)c3)C2=O)cc([N+](=O)[O-])c1O`, the inhibition was 10.2%.
To `COc1ccc(/C=C2/C(=O)N(c3ccccc3)N=C2C)cc1Br` belongs 1.11%; to `CC1CCCN(CCCNC(=O)c2ccc(CS(=O)(=O)c3c(Cl)cccc3Cl)o2)C1` (stereo not drawn), 0.97%.
Consider `C/C(=N\NC(=O)c1ccccc1NC(=O)c1ccc(Cl)cc1)c1ccncc1`, for which the inhibition came out at 14.5%.
As for `Cn1nc(C(=O)N2CCN(S(=O)(=O)/C=C/c3ccccc3)CC2)c2ccccc2c1=O`, the inhibition came out at 1.67%.
Turning to `CCC1C2Cn3c(nc4ccccc43)C1N(C)O2` (stereo not drawn), the inhibition was -9.29%.
To `CC1(C)CC(=O)C(C=NCCN2CCN(C(=O)CCl)CC2)=C(O)C1` belongs 28.9%; to `CCOC(=O)c1sc(C)c(C(=O)NCCCN2CCOCC2)c1N`, -1.46%; to `COc1cc(CC(=O)OCC(=O)Nc2ccc(Cl)c(S(=O)(=O)N(C)C)c2)cc(OC)c1OC`, 16.7%.
The result for `Cc1ncc(CO)c(CNc2ccc(Oc3ccccc3)cc2)c1O` reads 41.9%; that for `CCC1CCc2sc(C(=O)NNC(=S)NCC3CCCO3)cc2C1` (stereo not drawn), 23.3%; that for `O=C(NCC1CCCO1)c1cc2c(s1)CCCC2` (stereo not drawn), 5.26%.
In the case of `CCC1CCc2sc(C(=O)NCc3ccccn3)cc2C1` (stereo not drawn), the inhibition is 75.2%.
The result for `CC1CCc2sc(C(=O)NNC(=O)c3ccncc3)cc2C1` (stereo not drawn) reads 71.2%; that for `CCOc1ccc(NC(=O)CCC(=O)NNC(=O)COc2ccc(C)cc2)cc1`, -22.8%.
The result for `CCOC(=O)c1c(C)[nH]c(C)c1C(=O)CSc1nncs1` reads -5.38%.
To `Cc1[nH]ccc(=O)c1OCC(=O)O` belongs -4.62%; to `COc1ccc(S(=O)(=O)N2CCN(c3ccc4nnc(-c5ccc(F)cc5)n4n3)CC2)cc1`, 24%.
For `CNC[C@H]1Oc2c(NS(=O)(=O)c3ccccc3)cccc2C(=O)N([C@H](C)CO)C[C@@H]1C`, the inhibition was -8.41%.
To `CN(C(=O)CN1C(=O)S/C(=C\c2ccc(F)cc2)C1=O)C1CCS(=O)(=O)C1` (stereo not drawn) belongs -4.74%; to `COc1ccccc1CNC(=O)COc1ccccc1C`, 10%; to `Cc1occc1C(=O)N=Nc1c(O)[nH]c2ccc(Br)cc12`, -11.3%.
The result for `N=C(N)N=Nc1c(O)[nH]c2ccc(Br)cc12` reads 46%; that for `O=C(Nc1ccc(Br)c(Br)c1)C1CCCO1` (stereo not drawn), 40.5%.
The result for `Clc1ccc(N2CCN(Cc3ccco3)CC2)cc1` reads 69.8%.
Regarding `O=[N+]([O-])c1ccc(CN2CCN(c3ccc([N+](=O)[O-])cc3)CC2)cc1`, the inhibition was determined as 73.8%.
The result for `O=[N+]([O-])c1ccccc1-c1ccc(CN2CCN(c3ccccc3)CC2)o1` reads 36.3%; that for `O=[N+]([O-])c1cccc(-c2ccc(CN3CCN(c4ccccc4)CC3)o2)c1`, 36.7%.
As for `O=[N+]([O-])c1ccc(N2CCN(Cc3ccc(Br)o3)CC2)cc1`, the inhibition stood at 78.8%.
In the case of `O=[N+]([O-])c1cc2c(cc1CN1CCN(c3ccc(F)cc3)CC1)OCO2`, the inhibition came out at 12.8%.
Turning to `Clc1ccc(N2CCN(Cc3ccc(Br)o3)CC2)cc1`, the inhibition came to 75.9%.
The result for `O=[N+]([O-])c1ccc(N2CCN(c3ccc(F)cc3)CC2)cc1` reads 24.2%.
Turning to `Cc1cc(C)cc(NC(=O)Cn2c(=O)oc3cc(S(=O)(=O)N4CC(C)CC(C)C4)ccc32)c1` (stereo not drawn), the inhibition came to 12.4%.
With `COc1ccc(N/C(=N\c2nc(C)cc(C)n2)NC(C)=O)cc1OC`, the inhibition was -5.13%.
Consider `COC(/C=C/Nc1ccc(C)c(C)c1)=C(C#N)C#N`, for which the inhibition was -13.9%.
As for `COc1cccc(CNCC(O)(c2ccc(Cl)cc2)c2ccc(Cl)cc2)c1`, the inhibition came to 31.2%.
To `Cc1ccc(C(=O)N(Cc2ccccc2)C(C)(C)C)cc1C` belongs 14%; to `CC(=O)Nc1ccc(NC(=O)CSc2nnc(-c3ccc4c(c3)OCO4)o2)cc1`, 14.8%; to `CCCC(c1nnnn1CCc1ccccc1)N1CCC(C(N)=O)CC1` (stereo not drawn), 8.84%.
For the compound `O=C(N/N=C/c1cccnc1)c1cccc(NC(=O)c2ccccc2Cl)c1`, the inhibition is -2.18%.
The result for `CCN(C(=O)c1c(-c2ccccc2)noc1C)c1ccccc1` reads -7.88%.
As to `COc1ccc(CC(=O)Nc2cc(C)on2)cc1OC`, the inhibition was -12.5%.
For `COc1ccc(C(=O)Nc2cc(C(=O)O)cc(C(=O)O)c2)cc1Cl`, the inhibition came to 1.97%.
The result for `Cc1sc(NC(=O)C2CC=CCC2C(=O)O)c(C(=O)OC(C)C)c1C` (stereo not drawn) reads 24.5%; that for `C=CCn1c(=O)c(C(=O)Nc2ccc(C)cc2)c(O)c2ccccc21`, -32%.
As to `CC(C)Cn1c(=O)c(C(=O)Nc2cnccn2)c(O)c2ccccc21`, the inhibition is -0.18%.
Consider `C=CCn1c(=O)c(C(=O)Nc2ncccc2O)c(O)c2ccccc21`, for which the inhibition amounted to 27.2%.
`CCn1c(=O)c(C(=O)Nc2ccccc2)c(O)c2ccccc21`: the inhibition was 23%.

The values above are taken from PubChem BioAssay AID488890 (Southern Research Specialized Biocontainment Screening …, 2010).
